From PubChem BioAssay (EPA / NIEHS)
Inconclusive results are not listed. Active and inactive are the calls of the source. How the source made its calls, unless noted: active means hit-call score of the fitted dose curve at least 0.9, where 1 is the maximum; inconclusive means response in the unintended direction; inactive means score below 0.9.

Assays:
[1] = TOX21_p53_BLA_p2_viability: Viability Assessment in the Tox21 HCT-116 p53 Agonism Beta-lactamase Assay, Phase 2 (AID 2283591);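 further: compound exposure lasted 16 h at 37 °C; actives lower the ATP signal meaning cytotoxicity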
Outline: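 HCT-116 p53-bla cells (4000/well) rested 5 h at 37C, then received compounds in DMSO (217-fold dilution) for 16 h at 37C, 5% CO2. After the CCF4 read, CellTiter-Glo was added; ATP luminescence was read after 30 min at room temperature.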

[2] = TOX21_p53_BLA_p3_viability: Viability Assessment in the Tox21 HCT-116 p53 Agonism Beta-lactamase Assay, Phase 3 (AID 2283593);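 further: cells exposed to compound for 16 h before reading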
Outline: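 HCT-116 cells (4000/well) rested 5 h at 37C, then got DMSO compounds by pin tool (217-fold dilution) for 16 h at 37C, 5% CO2. After the bla read, CellTiter-Glo was added and luminescence read at 30 min, room temperature.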

[3] = biological target: Cellular tumor antigen p53 (Homo sapiens) (UniProt P04637); test: TOX21_p53_BLA_p3_ratio: Tox21 HCT-116 p53 Agonism Beta-lactamase Assay, Ratio, Phase 3 (AID 2283596)
Outline: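 Cells were seeded at 4000/well, rested 5 h at 37C, then dosed with DMSO compound solutions (217-fold dilution) for 16 h. CCF4-AM substrate was loaded for 2 h at room temperature, and the 460/530 nm emission ratio was fitted for gain of signal versus DMSO.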

[4] = TOX21_p53_BLA_p5_viability: Viability Assessment in the Tox21 HCT-116 p53 Agonism Beta-lactamase Assay, Phase 5 (AID 2283600)
Outline: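 Here cell health was gauged by ATP levels in wells holding 4000 cells, each treated 16 h with DMSO-delivered compounds at 217-fold dilution; reduced luminescence marked toxicity.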

[5] = biological target: Cellular tumor antigen p53 (Homo sapiens) (UniProt P04637); test: TOX21_p53_BLA_p4_ratio: Tox21 HCT-116 p53 Agonism Beta-lactamase Assay, Ratio, Phase 4 (AID 2283601)
Outline: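 HCT116 cells carrying an inducible beta-lactamase reporter were plated at 4000 cells/well, rested 5 h, then exposed to compounds in DMSO (217-fold dilution) for 16 h at 37C. CCF4-AM substrate was loaded 2 h at room temperature; 460/530 nm emission ratio scored gain-of-signal versus DMSO.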

[6] = CCTE_Harrill_HTTr_Viability_MCF7: CCTE's 6-hour Cell Viability Assessment for the High-Throughput Transcriptomics (HTTr) Platform, in MCF-7 cells cultured in DMEM + 10% fetal bovine serum, Harrill Lab (AID 2284010; active means hit-call score of the fitted dose curve at least 0.9, where 1 is the maximum; inactive means score below 0.9)
Outline: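 Eight-point concentration series, six-hour exposure. Propidium iodide exclusion imaged to assess membrane integrity as a cytotoxicity readout; bidirectional fitting was done with DMSO as negative control and activity baseline.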

[7] = CCTE_Harrill_HTTr_Apoptosis_MCF7: CCTE's 6-hour Apoptosis Assessment for the High-Throughput Transcriptomics (HTTr) Platform, in MCF-7 cells cultured in DMEM + 10% fetal bovine serum, Harrill Lab (AID 2284011; active means hit-call score of the fitted dose curve at least 0.9, where 1 is the maximum; inactive means score below 0.9)
Outline: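 Apoptosis in MCF-7 cells grown in DMEM with 10% fetal bovine serum was scored after a six hour exposure by high content imaging of caspase-3/7 activation (CellEvent Caspase 3/7 Green), with DMSO serving as negative control and baseline.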

[8] = CCTE_Harrill_HTTr_CellCount_MCF7: CCTE's Cell Proliferation Assessment for the High-Throughput Transcriptomics (HTTr) Platform, Harrill Lab (AID 2284012);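 further: count of Hoechst-stained nuclei per well by high-content imaging in MCF-7 cells; cells exposed to compound for six hours; intended direction is loss of nuclei count meaning fewer cells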
Outline: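 For this full-screen endpoint, MCF-7 cultures received eight compound dilutions for six hours. Well nuclei counts from Hoechst imaging were analyzed relative to DMSO.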

[9] = TOX21_p53_BLA_p4_viability: Viability Assessment in the Tox21 HCT-116 p53 Agonism Beta-lactamase Assay, Phase 4 (AID 2283597);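 further: hits lower the luminescence signal meaning cytotoxicity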
Outline: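 In this multiplexed secondary endpoint, HCT116 cells (4000 per well, compound at 5 h, 16 h treatment) received CellTiter-Glo after the beta-lactamase read. Luminescence after 30 min RT reflects ATP, and falling signal marks cytotoxicity.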

[10] = biological target: Cellular tumor antigen p53 (Homo sapiens) (UniProt P04637); test: TOX21_p53_BLA_p5_ratio: Tox21 HCT-116 p53 Agonism Beta-lactamase Assay, Ratio, Phase 5 (AID 2283599)
Outline: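 HCT-116 cells carrying a p53-inducible beta-lactamase reporter were seeded at 4000 cells/well and dosed after 5 h with compound in DMSO (217-fold dilution). After 16 h at 37C, CCF4-AM substrate was added for 2 h, and the 460/530 nm emission ratio was scored as gain-of-signal versus DMSO.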

Measured: outcome

Chain of Cellular tumor antigen p53 (Homo sapiens) (P04637 whole entry, looked up): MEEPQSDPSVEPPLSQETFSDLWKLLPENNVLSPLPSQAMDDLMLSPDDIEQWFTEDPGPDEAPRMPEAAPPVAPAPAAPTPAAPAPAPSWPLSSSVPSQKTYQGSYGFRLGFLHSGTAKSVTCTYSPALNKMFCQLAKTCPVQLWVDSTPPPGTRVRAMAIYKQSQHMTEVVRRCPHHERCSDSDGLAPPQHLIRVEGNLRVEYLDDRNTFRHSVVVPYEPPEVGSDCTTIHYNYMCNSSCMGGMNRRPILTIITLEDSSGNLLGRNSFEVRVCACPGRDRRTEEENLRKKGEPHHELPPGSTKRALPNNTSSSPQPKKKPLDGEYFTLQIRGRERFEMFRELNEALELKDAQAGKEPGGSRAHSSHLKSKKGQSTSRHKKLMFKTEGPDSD

CCC[C@H](N[C@@H](C)C(=O)N1[C@H](C(=O)O)C[C@@H]2CCCC[C@@H]21)C(=O)OCC
not listed: [9] | [10]
inactive: all other assays above

CCCCCCc1ccc(-c2ccc(C#N)cc2)cc1
inactive: [1] | [2] | [9]

CC(N)C(=O)OC(C)(C)Cc1ccc(Cl)cc1 (stereo not drawn)
inactive: [1] | [2] | [3] | [4] | [5]

NC1CCN(c2cccc(Cl)n2)CC1
inactive: [1] | [2] | [3] | [10] | [4] | [5]

COC(=O)[C@H]1[C@H]2C[C@@H]3c4[nH]c5cc(OC)ccc5c4CCN3C[C@H]2C[C@@H](OC(=O)COc2ccc(OC)cc2)[C@@H]1OC
inactive: [1] | [2] | [3] | [10] | [4] | [5]

CCCCCCCCC(=O)Cl
inactive: [1] | [2] | [3] | [10] | [4]

OC[C@H]1O[C@H](O[C@H]2O[C@H](CO)[C@@H](O)[C@H](O)[C@H]2O)[C@H](O)[C@@H](O)[C@@H]1O
inactive: [1] | [2] | [3] | [10] | [4]

CO[C@H]1C[C@H](O[C@H]2[C@H](C)[C@@H](O[C@@H]3O[C@H](C)C[C@H](N(C)C)[C@H]3OC(C)=O)[C@@H](C)C[C@]3(CO3)C(=O)[C@H](C)[C@@H](OC(C)=O)[C@@H](C)[C@@H](C)OC(=O)[C@@H]2C)O[C@@H](C)[C@@H]1OC(C)=O
inactive: [1] | [2] | [3] | [10] | [4]

C1CCCC1
inactive: [1] | [2] | [3] | [10] | [4] | [5]

C=CCN1CCCC1CNC(=O)c1cc(S(N)(=O)=O)cc(OC)c1OC (stereo not drawn)
inactive: [1] | [2] | [3] | [10] | [5]

COc1ccc2[nH]c(S(=O)Cc3ncc(C)c(OC)c3C)nc2n1 (stereo not drawn)
inactive: [1] | [2] | [3] | [5]
